Bioassay records from PubChem BioAssay.
Hits are enriched below; roughly 9.9% of the tested compounds scored in any of these assays.
IL-1B inflam inh: qHTS for Inhibitors of Inflammasome Signaling: IL-1-beta AlphaLISA Primary Screen | 360,000 tested, 4.7% active | activity change, % at 57.5 µM | THP-1 LPS/ATP IL-1B secretion, AlphaLISA, 16 h; hits give low values; in the data active = activity change below about -50%; inconclusive = mostly about -30% to -49%
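THP-1 cells pretreated 1 hr with compounds (up to 57.5 uM final), then stimulated with LPS (250 ng/mL final) plus ATP (1.25 mM final); secreted IL-1B measured by AlphaLISA after 16 hr, decreased signal indicating inhibition.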
SW480 rerep: A quantitative high throughput screen for small molecules that induce DNA re-replication in SW480 colon adenocarcinoma cells | SW480 DNA re-replication, Hoechst DNA content imaging, 48 h | Potency, µM (highest dose often 46.1 µM), actives largely listed as activators | 340,000 tested, 1.8% active; note: nearly all actives have a fitted effect of over 55% in size
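Per well, 250 cells were exposed to pinned compound for 48 hr. Nuclear DNA was visualised with Hoechst (40 min, 37 C) and total object intensity recorded by fluorescence scanning.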
MCF10A rerep: A quantitative high throughput screen for small molecules that induce DNA re-replication in MCF 10a normal breast cells; 350,000 tested, 2.9% active; MCF 10A DNA re-replication, Hoechst nuclear intensity, 48 h; Potency, µM (top dose mostly 46.1 µM), hits mostly activators; note: nearly all actives have a fitted effect of over 50% in size
KB-V1 MDR tox: qHTS assay for MDR1-selective chemotherapeutics: Primary screen using the drug-selected MDR subline cells KB-V1; AID 1347076, 2019; 400,000 tested, 3.4% active; KB-V1 MDR cells viability, CellTiter-Glo, 72 h; Potency, µM (titrated, usually from 46.1 µM), most hits filed as cytotoxic; note: nearly all actives have a fitted effect of over 60% in size
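KB-V1 cells (P-gp-expressing MDR subline of KB-3-1) in phenol-red-free DMEM with 10% FBS were exposed to library compounds over a concentration series for 72 h at 37 degrees C. Viability read by CellTiter-Glo luminescence; concentration-effect curves fitted after normalization.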
KB-3-1 cytotox: qHTS assay for MDR1-selective chemotherapeutics: Primary screen using the parental adenocarcinoma cell KB-3-1; 400,000 tested, 1.4% active; Potency, µM (doses to about 46.1 µM), hits mostly cytotoxic; AID 1347075, 2019; KB-3-1 viability, CellTiter-Glo ATP luminescence, 72 h; note: nearly all actives have a fitted effect of over 60% in size
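Viability of parental KB-3-1 cells, measured by CellTiter-Glo luminescence, followed a 72 h incubation at 37 °C with pinned compounds in phenol-red-free DMEM containing 10% FBS.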
Large screens that a line does not name were inactive; ! = not active in a repeat. Unless noted, calls come from the whole dose curve; as a rule, active = well fitted curve in the direction sought with a large enough effect; inconclusive = small, poorly fitted or top-dose-only effect, or another doubt; inactive = no such curve, though single readings can be large; an effect the other way counts as inactive or inconclusive.

Cc1ccc(/C=C/C(=O)Nn2cnnc2)cc1	IL-1B inflam inh -115, SW480 rerep inconclusive, MCF10A rerep inconclusive
Cc1c(-c2nsc(NC(=O)c3cccs3)n2)nnn1-c1ccc(Br)cc1	none (no result: IL-1B inflam inh, SW480 rerep, MCF10A rerep)
COc1ccc(/C=N/NC(N)=S)cc1	MCF10A rerep inconclusive, KB-V1 MDR tox inconclusive
Cc1ccccc1CS(=O)(=O)c1ccc(C(=O)N2CCC(C)CC2)cc1[N+](=O)[O-]	none
CN(C)C1CN(Cc2cn(Cc3cccc(C(F)(F)F)c3)nn2)S(=O)(=O)C1 (stereo not drawn)	none (no result: SW480 rerep, MCF10A rerep)
Cc1nnc(NC(=O)CC23CC4CC(CC(C4)C2)C3)s1	none
COc1ccc(C(=O)Nc2sc(C(=O)N(C)C)c(C)c2C#N)cc1[N+](=O)[O-]	SW480 rerep inconclusive, KB-V1 MDR tox 18µM, KB-3-1 cytotox inconclusive
CCCCc1ccc(NC(=O)CC(C)(C)C)cc1	IL-1B inflam inh -76, MCF10A rerep inconclusive, KB-3-1 cytotox inconclusive
c1ccc(CN(Cc2ccccc2)C(c2ccnc3ccccc23)c2nnnn2-c2ccc3c(c2)OCCO3)cc1 (stereo not drawn)	KB-V1 MDR tox 18µM, KB-3-1 cytotox inconclusive (no result: SW480 rerep, MCF10A rerep)
CCOc1ccccc1NC(=O)Nc1ccc2c(c1)CCC2	none
Nc1c(-c2ccccc2)c(CSc2nc3ccccc3[nH]2)nn1-c1cccc(Cl)c1	SW480 rerep inconclusive, MCF10A rerep inconclusive, KB-V1 MDR tox inconclusive, KB-3-1 cytotox 23µM
COc1cccc(Cn2c(=O)c3ccccc3n3nc(C)cc23)c1	MCF10A rerep inconclusive, KB-V1 MDR tox 20.6µM, KB-3-1 cytotox inconclusive
O=C(N/N=C/c1cc([N+](=O)[O-])ccc1O)c1cc(-c2ccccc2)nc2ccccc12	SW480 rerep inconclusive, MCF10A rerep inconclusive, KB-3-1 cytotox inconclusive
Cc1ccc(/C=C/C(=O)N2CCN(Cc3ccccc3)CC2)o1	KB-V1 MDR tox 13µM
O=C(N/N=C/c1ccc(OC(F)F)cc1OC(F)F)c1ccc(Br)cc1	none
CC[C@]1(c2ccccc2)C(=O)N(C(=O)OC)N1C(=O)OC	IL-1B inflam inh -80.8
O=C(OCc1nc2ccc(Cl)cc2n1CCO)c1ccccc1C(=O)c1ccccc1	KB-V1 MDR tox 16µM
Cc1ccc2[nH]c3c(=O)n(N)c(C)nc3c2c1	SW480 rerep 6.51µM
Cc1cccc(Nc2nc(N)nc(-c3oc4ccccc4c3C)n2)c1	IL-1B inflam inh -74.6, SW480 rerep 18.4µM, MCF10A rerep 16.4µM, KB-V1 MDR tox 20.6µM, KB-3-1 cytotox inconclusive
S=C(NCCc1ccccc1)NC1CC2CCC(C1)N2Cc1ccccc1 (stereo not drawn)	IL-1B inflam inh -60
Cc1cc(NC(=O)CN2C(=O)/C(=C/c3ccc(C(C)C)cc3)SC2=S)no1	none (no result: SW480 rerep, MCF10A rerep)
COc1ccc2c(C=Nc3c(C)n(C)n(-c4ccccc4)c3=O)c(O)n(Cc3ccco3)c(=O)c2c1	MCF10A rerep 18µM!
CN(C)CCCN1c2ccccc2CCc2ccccc21	IL-1B inflam inh inconclusive, KB-V1 MDR tox inconclusive (no result: MCF10A rerep)
O=C(Nc1ccccc1)OC1CCCCc2cccnc21 (stereo not drawn)	none
Cc1ccc(NC(=O)CN(C)C(=O)COc2cccc3cccnc23)cc1	none
COc1ccc(Nc2nnc(-c3ccc(C)c(S(=O)(=O)NCc4nc5ccccc5[nH]4)c3)c3ccccc23)cc1	KB-3-1 cytotox inconclusive (no result: IL-1B inflam inh, SW480 rerep, MCF10A rerep)
Cc1cc(C(=O)Nc2ccccc2N2CCOCC2)ccc1[N+](=O)[O-]	KB-V1 MDR tox inconclusive
COc1ccc(-c2c(C)c3ccc(O)c(CN4CCCCC4)c3oc2=O)cc1OC	none (no result: IL-1B inflam inh, SW480 rerep, MCF10A rerep)
C=CCOc1c(CNC2CCCC2)cc(Cl)cc1OC	IL-1B inflam inh -72, MCF10A rerep inconclusive
CC1=C(/C=C/C(C)=C/C=C/C(C)=C/C(=O)Nc2ccc(O)cc2)C(C)(C)CCC1	IL-1B inflam inh -76.7, SW480 rerep inconclusive, KB-V1 MDR tox inconclusive, KB-3-1 cytotox inconclusive
O=C(NCCN1C(=O)S/C(=C\c2cccnc2)C1=O)c1cc(S(=O)(=O)N2CCOCC2)ccc1F	SW480 rerep 2.1µM
Cc1cc(C)c2nc3nc(C)c(C)cc3c(N)c2c1	IL-1B inflam inh -89, MCF10A rerep inconclusive
Cn1c(=O)c2ncn(CC(=O)Nc3nc(-c4ccc(Cl)cc4)cs3)c2n(C)c1=O	MCF10A rerep inconclusive
CCCCc1nnc(NC(=O)CSCc2cc(=O)n3cc(C)sc3n2)s1	none
Cn1ncc(Cl)c(Oc2ccc(Cl)cc2)c1=O	IL-1B inflam inh -90
O=C(Nc1nccs1)[C@@H]1CC=C[C@@H]2CCN(C3CCCCC3)C(=O)[C@@H]21	none (no result: IL-1B inflam inh, SW480 rerep, MCF10A rerep)
CCn1ccc2cc(S(=O)(=O)N3CCCN(C(=O)Nc4cccc(Cl)c4)CC3)ccc21	KB-V1 MDR tox 10µM, KB-3-1 cytotox inconclusive (no result: IL-1B inflam inh, SW480 rerep, MCF10A rerep)
O=C(c1ccc(S(=O)(=O)N2CCCCCC2)cc1)N1CCN(Cc2ccccc2)CC1	IL-1B inflam inh inconclusive, KB-V1 MDR tox inconclusive
COC(=O)C1CCN(C(=O)C2CCN(C(=O)[C@@H](NS(=O)(=O)c3ccc(C)cc3)C(C)C)CC2)CC1	none
COc1ccc(N2Cc3cccc(C(=O)Nc4ccc(C)c(C)c4)c3C2=O)cc1	none (no result: IL-1B inflam inh, SW480 rerep, MCF10A rerep)
CCN(CC)S(=O)(=O)c1cc(C(=O)Nc2cc(C)[nH]n2)ccc1Cl	KB-V1 MDR tox inconclusive
O=[N+]([O-])c1ccc(S(=O)(=O)c2ccccc2)nc1	MCF10A rerep inconclusive
O=C(NCC1CCCO1)c1ccc2c(=O)n(CC3CCCO3)c(=S)[nH]c2c1 (stereo not drawn)	none
OC[C@@H]1[C@@H](c2ccc(Cl)cc2)C(c2ccccc2)=NN1c1ccccc1	IL-1B inflam inh inconclusive, SW480 rerep 23µM, MCF10A rerep 2.1µM
COc1ccc(-c2nc(-c3ccc(NC(=O)c4ccncc4)cc3)no2)cc1OC	KB-V1 MDR tox 10µM, KB-3-1 cytotox inconclusive
COc1cc(-c2nnc(COc3ccc4ccccc4c3)o2)cc(OC)c1OC	MCF10A rerep inconclusive, KB-V1 MDR tox 23µM
Cc1ccc(C(=O)NN(C)c2nc3ccccc3nc2C(F)(F)F)cc1	SW480 rerep 13µM, MCF10A rerep 4.6µM, KB-V1 MDR tox inconclusive, KB-3-1 cytotox 5.8µM
COc1ccc(C(CC(=O)c2ccc(O)cc2)S(=O)(=O)c2ccc(C)cc2)cc1 (stereo not drawn)	IL-1B inflam inh -51, KB-V1 MDR tox inconclusive
